Screens: PubChem, National Center for Advancing Translational Sciences (NCATS)
MBNL1-CUG inh = MBNL1-poly(CUG) RNA binding inhibition; Q9NR56; TR-FRET MBNL1-His/biotin-(CUG)12 binding, 665/545 ratio; Potency, µM (titrated, usually from 57.5 µM), usual class: inhibitors; 0.036% of 280,000 active; AID 2675; active means well fitted inhibition curve with a large enough effect in the signal ratio, with a control signal flat, not every such curve was filed as active; inconclusive means small, poorly fitted or top-dose-only effect, or effect the other way, or a change in a side signal; inactive means no such curve, though single readings can be large or run the other way; the % refers to the signal ratio
Target sequence (Q9NR56 whole entry, looked up): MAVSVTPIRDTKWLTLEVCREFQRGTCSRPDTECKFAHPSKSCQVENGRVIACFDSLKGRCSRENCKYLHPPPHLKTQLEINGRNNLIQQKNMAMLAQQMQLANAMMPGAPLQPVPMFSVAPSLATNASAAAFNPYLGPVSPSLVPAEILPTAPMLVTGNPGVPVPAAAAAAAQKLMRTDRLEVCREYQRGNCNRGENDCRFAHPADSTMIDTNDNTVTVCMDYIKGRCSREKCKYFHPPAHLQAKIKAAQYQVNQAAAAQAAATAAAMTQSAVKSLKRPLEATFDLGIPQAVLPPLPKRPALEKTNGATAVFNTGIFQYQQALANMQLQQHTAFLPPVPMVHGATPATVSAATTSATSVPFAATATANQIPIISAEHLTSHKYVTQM
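TR-FRET readout: Ex 340 nm, 665/545 nm emission ratio, normalized to buffer-only (basal) and MBNL1-(CUG)12 controls. Complex of MBNL1-His with Biotin-(CUG)12, compounds 92 nM–58 uM, incubated 60 min at room temperature.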
PTHR1 agonist = PTHR1 (human) receptor agonism; HEK293 GP2 PTHR1 cells, GloSensor cAMP luminescence, 1 h; Potency, µM (series often up to 115 µM), actives largely listed as activators; 0.075% of 410,000 active; AID 743266; further: nearly all actives have a fitted effect of over 55% in size
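HEK-293-derived GP2 cells expressing PTHR1 and a GloSensor cAMP reporter, 3,000/well, plated overnight, given luciferin plus IBMX (each 0.5 mM as added) for 1 h at 37 °C, then compound for 1 h at 37 °C. Luminescence was read after 15 min at room temperature.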
D3 ag = D3 dopamine receptor (human) agonism; P35462; D3R DiscoveRx beta-arrestin cells, luminescence, 90 min; max activation, %; 0.58% of 410,000 active; in the data active means max activation above about 30%
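Cells at 1500/well, incubated overnight, then treated with pinned compounds (dopamine as control) for 90 min at 37 degrees C. DiscoveRx reagent added for 30 - 60 minutes at room temperature; luminescence read.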
CBFb-RUNX1 inh = inhibitors of human CBF-beta and RUNX1 interaction | AlphaScreen CBFb-His/RUNX1-biotin binding, biochemical | 230,000 tested, under 10 active | Potency, µM (highest dose often 59.8 µM), usual class: inhibitors | AID 1477
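Inhibition was taken as any reduction in AlphaScreen signal from the CBF-beta–RUNX1 pair (His and biotin tags, 30 nM each), measured after compound (15 min) and bead (90 min) incubations at room temperature.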
DRD3 antagonist = D3 dopamine receptor (human) antagonism; 2.5% of 360,000 active; max response, negative = inhibition, %; P35462; D3R cells, DiscoveRx beta-arrestin luminescence, antagonist mode; hits give low values; in the data active means max response below about -50%; inconclusive means no clear call, values can overlap the other calls
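Cells plated overnight at 1500 cells/well, then exposed to library compounds with dopamine controls for 90 minutes at 37 degrees C. DiscoveRx reagent added for 30–60 minutes at room temperature; luminescence read, quantitative HTS format.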
a7 integrin act = activators of alpha7 integrin expression for muscular dystrophy. alpha7betagal myoblasts, beta-gal FDG fluorescence, 48 h. Potency, µM (top dose mostly 38.3 µM), hits mostly activators. 0.064% of 350,000 active; further: nearly all actives have a fitted effect of over 60% in size
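Alpha7betagal+/- myoblasts (passage 13) were plated 16-24 hr, then exposed to compounds (1:260 dilution of DMSO stock) for 48 hours at 37C. After MPER lysis, β-galactosidase reporter activity was read as FDG fluorescence (ex 480/em 540) after 30 minutes.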
A number is an active result; i = inactive; ? = inconclusive; nt = no result given; ! = not active in a repeat; [ ] = remark or other dose. Compounds with a hit are over-represented: about 2.8% of the library has one in this group of screens. Unless noted, the call rests on the fitted dose curve; in most records, active means well fitted curve in the direction sought with a large enough effect; inconclusive means small, poorly fitted or top-dose-only effect, or another doubt; inactive means no such curve, though single readings can be large; an effect the other way counts as inactive or inconclusive.

SMILES	MBNL1-CUG inh	PTHR1 agonist	D3 ag	CBFb-RUNX1 inh	DRD3 antagonist	a7 integrin act
CCN(CC)CCN(Cc1cc2cc3c(cc2[nH]c1=O)OCO3)C(=S)NCCCOC	i	i	i	nt	-52	i
Cc1cc(-n2cccn2)ccc1CN1CCN(C2CCCC2)C(CCO)C1 (stereo not drawn)	i	i	i	i	-70	i
N#CC1=C(N)C(C#N)(C#N)C(c2ccncc2)C2CN(C(=O)OCc3ccccc3)CC=C12 (stereo not drawn)	i	i	i	i	-63	i
CC(=O)N1c2ccccc2N=C(c2ccc3c(c2)OCO3)C1C(=O)NCc1ccccc1 (stereo not drawn)	nt	i	i	nt	i	nt
CCCCNc1c(-c2ccc(Sc3ccc(OC)cc3)cc2)nc2cc(C)ccn12	nt	i	56	nt	i	i
COc1cc(CN2CCN(c3cccc(C)c3C)CC2)cc(Br)c1O	i	i	i	i	?	i
NC(=O)c1sc2nnc(-c3ccccc3)c(-c3ccccc3)c2c1N	i	i	i	i	i	i
COc1ccc(CCC(=O)O)c(O)c1	i	i	i	i	i	i
COC(=O)c1ccccc1OCCN1CCCCCC1	i	i	i	i	-57	i
COc1ccccc1C(=O)NCCCNC(=O)c1cccnc1	i	i	i	nt	i	i
O=[N+]([O-])c1cccc(P(=O)(O)c2cccc([N+](=O)[O-])c2)c1	?	i	i	i	i	i
COC(=O)c1cc(=O)nc(NNC(C)=O)s1	nt	i	i	nt	i	nt
C/C(=N\NC(=O)c1ccccc1Cl)c1ccccn1	i	i	i	nt	?	i
CCOC(=O)N1CCC(NCCNC(=O)c2ccc(Cl)cc2)CC1	i	i	i	i	-74	i
COC(=O)c1cc(Cl)c(NC(=O)C(C)C)cc1OC	i	i	i	i	i	i
C=CCNC(=O)c1ccsc1N	nt	i	i	nt	i	nt
Cc1ccc(N2CCN(CC(O)COc3ccccc3)CC2)cc1 (stereo not drawn)	?	i	i	nt	-54.3	i
O=c1c2cccnc2n(Cc2ccccc2F)c(=O)n1Cc1ccccc1Cl	nt	i	i	nt	nt	nt
COc1ccc(-c2ccc(-c3nc4ccc(C)cn4c3NC3CCCCC3)cc2OC)cc1	nt	i	55!	nt	i	i
Cc1ccccc1OCC(O)CN1CCN(C)CC1 (stereo not drawn)	i	i	i	i	i	i
CC(=O)N1CCN(C(=O)c2[nH]c(C(F)(F)F)nc2-c2ccccc2)CC1	nt	i	i	nt	i	nt
CCS(=O)(=O)N1CCC(C(=O)NCCCN2CCN(c3ccccc3F)CC2)CC1	i	i	40	i	-52	i
OC(c1cc(F)cc(Cl)c1)c1ncc(-c2ccccc2C(F)(F)F)[nH]1 (stereo not drawn)	nt	i	i	nt	i	nt
Cc1cccc(OCC(=O)Nc2ccc3c(c2)nc(CCN2CCCCC2)n3C)c1	i	i	i	nt	i	i
CSc1nc(N2CCN(Cc3ccc4c(c3)OCO4)CC2)c2ccccc2n1	i	i	i	nt	-64.3	i
SMILES	MBNL1-CUG inh	PTHR1 agonist	D3 ag	CBFb-RUNX1 inh	DRD3 antagonist	a7 integrin act
CCn1cc(C(=O)NCc2ccc(F)cc2)c(=O)c2cc(S(=O)(=O)N(C)C)ccc21	nt	i	i	nt	nt	nt
COc1ccc(-c2csc(NC(=O)c3cccc(S(=O)(=O)N4CCN(C)CC4)c3)n2)cc1	i	i	i	i	-51	i
CCN(CC)CCN(Cc1cc2ccc(C)cc2[nH]c1=O)C(=S)Nc1ccccc1C(=O)OC	i	i	i	i	-84	i
COc1cc(Br)c(C(C)NC(=O)c2ccccc2)cc1OC (stereo not drawn)	i	i	40	i	i	i
Cn1c(=O)n(CC(=O)O)c(=O)c2c1nc1n2CCCN1c1ccc(Cl)cc1	nt	i	i	nt	nt	nt
CCN(CC)c1ccc2cc(-c3nc(-c4ccc(OC)cc4)cs3)c(=O)oc2c1	i	i	33	?	i	i
CCn1c(CN2CCCCC2)nc2cc(S(=O)(=O)N3CCCCC3)ccc21	nt	i	i	nt	-81	i
CCOc1ccccc1-c1nc(-c2ccc(NC(=O)Cc3ccc(OC)cc3)cc2)no1	i	i	i	i	i	i
CN1CCN(C2Cc3ccccc3Sc3ccc(S)cc32)CC1 (stereo not drawn)	nt	nt	nt	i	nt	nt
COc1ccc(CCC(=O)OCC(=O)Nc2sccc2C(N)=O)cc1	nt	i	i	nt	?	?
CCC(C)NC(=O)CN1C(=O)C(CC)Sc2ccccc21 (stereo not drawn)	i	i	i	i	i	?
CC(=O)C[C@H]1SC[C@@H](C(C)C)N1S(=O)(=O)c1ccc(C)cc1	nt	i	i	nt	i	nt
NS(=O)(=O)c1ccc(NC(=S)NC(=O)c2ccc(-c3ccccc3)cc2)cc1	i	i	38	i	i	i
O=C(CSc1oc(-c2ccco2)nc1S(=O)(=O)c1ccc(Cl)cc1)Nc1ccc(F)cc1	nt	i	i	nt	nt	nt
Cc1ccc(S(=O)(=O)C=CS(=O)(=O)c2ccc(C)cc2)cc1	nt	i	i	nt	-99	i
CCN(CC)C(=O)Cn1cc(S(=O)(=O)CC(=O)Nc2cc(C)on2)c2ccccc21	nt	i	i	nt	-51	i
Cc1cccc(N2CCN(CC(O)COc3ccc4ccccc4c3)CC2)c1 (stereo not drawn)	nt	i	47.2	nt	?	i
C=CCc1cc(C)ccc1OCC(O)CN1CCN(c2ccccc2)CC1 (stereo not drawn)	i	i	75	i	i	i
CCCC(=O)Nc1sc(C)c(-c2ccc(C(C)CC)cc2)c1C#N (stereo not drawn)	i	?	30	i	i	i
CCCCN(CC)S(=O)(=O)c1ccc(C(=O)Nc2nnc(-c3cccs3)o2)cc1	i	i	i	i	-57.0	i
CCOC(=O)C1(Cc2ccccc2C(F)(F)F)CCN(CC2CC2)CC1	i	i	i	i	i	i
OC(COCc1ccccc1)CN1CCc2ccccc2C1 (stereo not drawn)	i	i	i	i	-65	i
CC(Sc1nnnn1C1CCCC1)C(=O)Nc1cccc(S(=O)(=O)N2CCOCC2)c1 (stereo not drawn)	nt	i	i	nt	i	i
COc1cc(OC)c(CN2CCN(c3ccc(F)cc3)CC2)cc1Br	i	?	i	i	-74.0	i
COc1ccc2cc(/C=C/C(=O)N3CCN(CC(=O)N4CCCCCC4)CC3)ccc2c1	?	i	35.8	nt	i	i
